The target of experiment [1] is Vascular endothelial growth factor receptor 3 (Homo sapiens) (UniProt P35916). The conditions noted are these: at 10 µM.
Experiment [2] deals with Macrophage colony-stimulating factor 1 receptor (Homo sapiens) (UniProt P07333). To be noted: at 1 µM.
Experiment [3] shares this target. To be noted: at 10 µM.
The target in experiment [4] is Tyrosine-protein kinase Fyn (Homo sapiens) (UniProt P06241). The conditions noted are these: at 1 µM.
The target is the same in experiment [5]. To be noted: at 10 µM.
Experiment [6] concerns the target T1, Mitogen-activated protein kinase kinase kinase kinase 2 (Homo sapiens) (UniProt Q12851).
T1 sequence (whole entry): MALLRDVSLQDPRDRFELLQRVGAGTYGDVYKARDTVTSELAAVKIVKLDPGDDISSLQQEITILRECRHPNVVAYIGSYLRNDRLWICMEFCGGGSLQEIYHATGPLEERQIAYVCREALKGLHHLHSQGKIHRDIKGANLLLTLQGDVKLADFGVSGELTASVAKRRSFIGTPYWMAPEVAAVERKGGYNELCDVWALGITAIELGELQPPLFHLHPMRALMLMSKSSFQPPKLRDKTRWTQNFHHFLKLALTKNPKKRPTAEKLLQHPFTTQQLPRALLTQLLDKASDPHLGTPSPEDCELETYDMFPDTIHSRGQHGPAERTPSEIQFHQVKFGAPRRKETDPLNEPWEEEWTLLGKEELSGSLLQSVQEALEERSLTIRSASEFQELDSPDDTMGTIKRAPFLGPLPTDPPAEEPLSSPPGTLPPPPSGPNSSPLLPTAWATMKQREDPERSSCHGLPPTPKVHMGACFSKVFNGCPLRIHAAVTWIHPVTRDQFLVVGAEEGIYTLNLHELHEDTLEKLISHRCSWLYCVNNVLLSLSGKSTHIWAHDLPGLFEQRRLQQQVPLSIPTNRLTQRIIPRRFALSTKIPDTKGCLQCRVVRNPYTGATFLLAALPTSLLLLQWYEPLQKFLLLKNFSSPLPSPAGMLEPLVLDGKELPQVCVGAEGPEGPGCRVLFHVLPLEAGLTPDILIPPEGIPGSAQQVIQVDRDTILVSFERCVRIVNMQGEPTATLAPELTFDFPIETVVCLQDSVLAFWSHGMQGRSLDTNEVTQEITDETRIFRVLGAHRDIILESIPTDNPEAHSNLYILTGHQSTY
To be noted: at 1 µM.

Experiment [7] concerns the target T1, Mitogen-activated protein kinase kinase kinase kinase 2 (Homo sapiens). To be noted: at 10 µM.
For experiment [8], the target named is G protein-coupled receptor kinase 5 (Homo sapiens) (UniProt P34947). To be noted: at 10 µM.
Experiment [9] concerns the target G protein-coupled receptor kinase 6 (Homo sapiens) (UniProt P43250). To be noted: at 10 µM.
Experiment [10] addresses T2, Rhodopsin kinase GRK7 (Homo sapiens) (UniProt Q8WTQ7).
T2 sequence (whole entry): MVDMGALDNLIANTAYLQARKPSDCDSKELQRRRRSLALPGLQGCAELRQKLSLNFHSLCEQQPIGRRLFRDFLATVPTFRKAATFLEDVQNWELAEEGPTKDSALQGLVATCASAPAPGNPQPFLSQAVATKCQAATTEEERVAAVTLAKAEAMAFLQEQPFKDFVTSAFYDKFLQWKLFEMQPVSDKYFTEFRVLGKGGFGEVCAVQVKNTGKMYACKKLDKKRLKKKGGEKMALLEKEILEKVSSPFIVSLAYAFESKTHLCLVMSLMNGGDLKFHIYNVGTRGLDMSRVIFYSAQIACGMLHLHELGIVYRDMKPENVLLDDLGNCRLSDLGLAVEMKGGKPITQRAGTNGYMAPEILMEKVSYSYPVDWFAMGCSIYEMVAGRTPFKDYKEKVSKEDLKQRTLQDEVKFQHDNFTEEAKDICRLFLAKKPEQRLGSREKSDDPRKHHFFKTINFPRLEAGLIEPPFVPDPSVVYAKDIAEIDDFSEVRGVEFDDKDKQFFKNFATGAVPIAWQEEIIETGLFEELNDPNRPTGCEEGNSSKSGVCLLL
The conditions noted are these: at 1 µM.

Experiment [11] addresses T2, Rhodopsin kinase GRK7 (Homo sapiens). To be noted: at 10 µM.
Experiment [12] has as its target Glycogen synthase kinase-3 alpha (Homo sapiens) (UniProt P49840). The conditions noted are these: at 1 µM.
Experiment [13] has the same target. To be noted: at 10 µM.
Experiment [14] addresses Glycogen synthase kinase-3 beta (Homo sapiens) (UniProt P49841). The conditions noted are these: at 1 µM.
Experiment [15] shares this target. To be noted: at 10 µM.
Experiment [16] has as its target Homeodomain-interacting protein kinase 1 (Homo sapiens) (UniProt Q86Z02). To be noted: at 1 µM.
The target is the same in experiment [17]. To be noted: at 10 µM.
In experiment [18] the target is Homeodomain-interacting protein kinase 2 (Homo sapiens) (UniProt Q9H2X6). To be noted: at 1 µM.
Experiment [19] shares this target. To be noted: at 10 µM.
The target of experiment [20] is Homeodomain-interacting protein kinase 3 (Homo sapiens) (UniProt Q9H422). To be noted: at 1 µM.

Each structure is given as a SMILES string.

Sequence of Glycogen synthase kinase-3 beta (Homo sapiens) (P49841 whole entry, looked up): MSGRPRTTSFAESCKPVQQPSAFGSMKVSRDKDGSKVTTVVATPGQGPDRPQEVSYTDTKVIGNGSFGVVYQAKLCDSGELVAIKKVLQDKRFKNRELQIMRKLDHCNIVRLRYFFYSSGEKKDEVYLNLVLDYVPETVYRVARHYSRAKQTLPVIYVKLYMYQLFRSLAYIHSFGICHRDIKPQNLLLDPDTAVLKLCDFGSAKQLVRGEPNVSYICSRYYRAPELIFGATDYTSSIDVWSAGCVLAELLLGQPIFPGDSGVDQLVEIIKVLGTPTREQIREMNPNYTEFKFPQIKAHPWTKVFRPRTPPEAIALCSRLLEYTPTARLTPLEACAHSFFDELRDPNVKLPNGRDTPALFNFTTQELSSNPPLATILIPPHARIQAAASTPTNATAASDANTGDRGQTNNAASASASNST
Sequence of G protein-coupled receptor kinase 6 (Homo sapiens) (P43250 whole entry, looked up): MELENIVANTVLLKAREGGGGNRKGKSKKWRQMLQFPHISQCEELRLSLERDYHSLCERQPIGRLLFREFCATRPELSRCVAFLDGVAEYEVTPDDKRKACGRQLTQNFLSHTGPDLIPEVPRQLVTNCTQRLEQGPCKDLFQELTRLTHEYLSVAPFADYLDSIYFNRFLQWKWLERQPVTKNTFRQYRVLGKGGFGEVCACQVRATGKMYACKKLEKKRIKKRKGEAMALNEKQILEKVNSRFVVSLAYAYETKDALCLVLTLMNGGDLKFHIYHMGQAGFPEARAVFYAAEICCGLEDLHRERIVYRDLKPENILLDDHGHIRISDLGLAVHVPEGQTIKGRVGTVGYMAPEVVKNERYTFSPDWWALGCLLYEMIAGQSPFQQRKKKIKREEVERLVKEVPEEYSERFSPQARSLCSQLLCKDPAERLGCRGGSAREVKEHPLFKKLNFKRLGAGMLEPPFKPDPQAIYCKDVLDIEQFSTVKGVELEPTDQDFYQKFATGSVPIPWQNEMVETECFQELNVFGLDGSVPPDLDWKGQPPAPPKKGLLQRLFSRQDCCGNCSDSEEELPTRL
Sequence of Homeodomain-interacting protein kinase 1 (Homo sapiens) (Q86Z02 whole entry, looked up): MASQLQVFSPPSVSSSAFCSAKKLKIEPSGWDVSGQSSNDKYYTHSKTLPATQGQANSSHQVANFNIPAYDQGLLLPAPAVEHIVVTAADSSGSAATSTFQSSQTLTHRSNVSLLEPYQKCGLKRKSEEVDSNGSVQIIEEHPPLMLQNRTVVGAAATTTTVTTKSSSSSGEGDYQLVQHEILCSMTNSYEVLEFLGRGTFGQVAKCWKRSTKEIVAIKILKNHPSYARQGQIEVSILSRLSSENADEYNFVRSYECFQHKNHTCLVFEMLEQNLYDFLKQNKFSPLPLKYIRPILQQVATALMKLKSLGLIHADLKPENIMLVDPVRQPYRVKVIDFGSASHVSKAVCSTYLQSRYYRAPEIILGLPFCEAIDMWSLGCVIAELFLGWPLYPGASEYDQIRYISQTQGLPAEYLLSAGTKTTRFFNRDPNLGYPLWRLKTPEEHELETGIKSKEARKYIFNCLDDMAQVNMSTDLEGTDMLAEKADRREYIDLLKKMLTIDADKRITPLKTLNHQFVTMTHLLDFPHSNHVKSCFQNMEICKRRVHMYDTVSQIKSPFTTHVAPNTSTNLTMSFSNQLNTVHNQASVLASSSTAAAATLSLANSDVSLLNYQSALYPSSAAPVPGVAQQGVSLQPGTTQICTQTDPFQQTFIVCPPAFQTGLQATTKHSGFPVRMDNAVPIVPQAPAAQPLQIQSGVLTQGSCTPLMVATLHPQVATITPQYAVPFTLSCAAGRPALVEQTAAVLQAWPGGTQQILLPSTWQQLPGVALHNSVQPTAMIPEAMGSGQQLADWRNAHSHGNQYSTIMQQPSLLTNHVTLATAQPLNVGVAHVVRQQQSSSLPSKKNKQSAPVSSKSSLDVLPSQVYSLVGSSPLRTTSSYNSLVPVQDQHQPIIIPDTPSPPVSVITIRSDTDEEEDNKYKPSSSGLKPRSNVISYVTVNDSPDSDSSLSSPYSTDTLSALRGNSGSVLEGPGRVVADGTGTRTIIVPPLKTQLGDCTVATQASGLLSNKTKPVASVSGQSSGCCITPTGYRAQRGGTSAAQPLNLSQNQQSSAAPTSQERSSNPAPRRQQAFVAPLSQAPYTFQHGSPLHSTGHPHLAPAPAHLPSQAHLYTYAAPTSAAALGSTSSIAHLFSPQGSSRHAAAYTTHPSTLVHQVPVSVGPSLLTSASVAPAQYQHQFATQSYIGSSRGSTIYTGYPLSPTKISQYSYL
Sequence of Tyrosine-protein kinase Fyn (Homo sapiens) (P06241 2-537 limits assumed): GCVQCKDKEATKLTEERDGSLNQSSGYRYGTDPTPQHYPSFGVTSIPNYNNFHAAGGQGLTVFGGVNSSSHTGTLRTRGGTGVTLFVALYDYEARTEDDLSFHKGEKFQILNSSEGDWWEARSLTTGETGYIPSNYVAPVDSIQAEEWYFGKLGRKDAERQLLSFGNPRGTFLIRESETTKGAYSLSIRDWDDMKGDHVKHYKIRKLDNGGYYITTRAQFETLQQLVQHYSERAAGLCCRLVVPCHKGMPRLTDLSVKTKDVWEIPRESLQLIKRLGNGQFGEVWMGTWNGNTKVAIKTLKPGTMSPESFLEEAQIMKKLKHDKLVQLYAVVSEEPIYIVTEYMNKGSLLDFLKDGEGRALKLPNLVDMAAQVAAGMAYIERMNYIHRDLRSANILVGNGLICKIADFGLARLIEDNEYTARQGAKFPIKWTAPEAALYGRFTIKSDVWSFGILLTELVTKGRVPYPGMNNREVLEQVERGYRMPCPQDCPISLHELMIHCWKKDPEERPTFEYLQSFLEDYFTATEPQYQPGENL
Sequence of Vascular endothelial growth factor receptor 3 (Homo sapiens) (P35916 whole entry): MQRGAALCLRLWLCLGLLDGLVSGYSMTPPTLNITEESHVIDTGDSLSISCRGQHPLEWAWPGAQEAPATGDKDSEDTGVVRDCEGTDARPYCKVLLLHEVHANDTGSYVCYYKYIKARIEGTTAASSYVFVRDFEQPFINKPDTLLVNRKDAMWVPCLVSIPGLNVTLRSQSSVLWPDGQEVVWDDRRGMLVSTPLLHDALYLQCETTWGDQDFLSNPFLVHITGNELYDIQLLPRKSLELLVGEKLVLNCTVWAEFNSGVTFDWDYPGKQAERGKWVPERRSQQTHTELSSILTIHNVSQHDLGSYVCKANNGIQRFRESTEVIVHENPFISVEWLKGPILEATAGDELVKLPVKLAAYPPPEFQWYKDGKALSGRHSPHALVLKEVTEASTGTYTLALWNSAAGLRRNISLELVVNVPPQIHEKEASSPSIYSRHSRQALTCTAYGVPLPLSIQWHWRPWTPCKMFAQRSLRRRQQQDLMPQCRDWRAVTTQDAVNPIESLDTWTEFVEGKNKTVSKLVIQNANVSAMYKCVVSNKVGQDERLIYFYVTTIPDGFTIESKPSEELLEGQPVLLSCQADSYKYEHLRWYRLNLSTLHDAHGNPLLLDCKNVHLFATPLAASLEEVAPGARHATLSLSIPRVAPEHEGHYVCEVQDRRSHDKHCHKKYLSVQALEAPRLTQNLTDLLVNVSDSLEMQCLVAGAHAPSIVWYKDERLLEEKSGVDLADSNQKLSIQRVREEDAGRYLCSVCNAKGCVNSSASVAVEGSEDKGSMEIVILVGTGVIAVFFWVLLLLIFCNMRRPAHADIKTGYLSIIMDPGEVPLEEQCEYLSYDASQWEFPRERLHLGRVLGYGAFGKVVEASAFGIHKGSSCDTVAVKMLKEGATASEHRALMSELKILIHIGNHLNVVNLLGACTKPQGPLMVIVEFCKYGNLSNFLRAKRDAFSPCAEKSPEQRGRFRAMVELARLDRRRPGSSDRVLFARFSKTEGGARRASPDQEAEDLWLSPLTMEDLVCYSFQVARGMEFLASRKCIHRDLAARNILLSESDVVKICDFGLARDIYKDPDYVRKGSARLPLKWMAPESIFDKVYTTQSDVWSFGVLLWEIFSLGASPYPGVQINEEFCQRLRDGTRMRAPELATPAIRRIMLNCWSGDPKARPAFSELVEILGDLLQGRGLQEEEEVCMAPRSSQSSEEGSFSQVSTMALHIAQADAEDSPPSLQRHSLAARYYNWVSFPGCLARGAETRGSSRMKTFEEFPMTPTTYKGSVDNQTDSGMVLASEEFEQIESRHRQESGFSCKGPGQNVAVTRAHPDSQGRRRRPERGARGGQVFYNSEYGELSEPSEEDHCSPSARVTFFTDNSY
Sequence of G protein-coupled receptor kinase 5 (Homo sapiens) (P34947 whole entry, looked up): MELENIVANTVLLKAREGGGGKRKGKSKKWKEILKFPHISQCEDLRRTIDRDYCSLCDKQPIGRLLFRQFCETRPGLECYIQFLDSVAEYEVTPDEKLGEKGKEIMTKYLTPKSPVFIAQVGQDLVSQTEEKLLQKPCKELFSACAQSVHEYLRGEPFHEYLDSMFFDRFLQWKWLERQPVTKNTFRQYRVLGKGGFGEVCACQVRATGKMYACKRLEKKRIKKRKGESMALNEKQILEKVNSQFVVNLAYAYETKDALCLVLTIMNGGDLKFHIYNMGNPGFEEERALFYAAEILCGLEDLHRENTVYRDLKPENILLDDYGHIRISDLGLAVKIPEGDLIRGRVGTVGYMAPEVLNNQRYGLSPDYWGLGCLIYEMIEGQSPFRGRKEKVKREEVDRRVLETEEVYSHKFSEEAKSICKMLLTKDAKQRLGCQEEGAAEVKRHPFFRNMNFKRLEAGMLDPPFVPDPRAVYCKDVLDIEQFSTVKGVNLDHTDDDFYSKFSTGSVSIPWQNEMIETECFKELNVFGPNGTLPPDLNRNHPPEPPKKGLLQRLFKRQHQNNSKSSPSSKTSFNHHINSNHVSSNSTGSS

For `Cc1nc2cc3nc(-c4cccs4)cnc3cc2n1C`, the residual activity in experiment [1] was found to be 2%; in [2], 52%; in [3] it was 8%; in experiment [4], 103%; in experiment [5], 69%; in [6], 110%. The residual activity in experiment [7] was 85%; in experiment [8] it was 77%; in [9], 92%; in experiment [10], 113%; in experiment [11], 78%; in experiment [12], 136%. Moreover, the residual activity in experiment [13] was determined as 109%; in [14], 101%; in [15] it was 81%; in experiment [16], 107%; in [17], 106%; in [18], 104%. Also, the figures for the residual activity in experiment [19] and in [20] were 73% and 92%, respectively.

Take `Cn1cc(/C=C2\C(=O)Nc3ccc(S(N)(=O)=O)cc32)c2ccccc21`: the residual activity in experiment [1] is 3%; in experiment [2], 52%; in [3] it was 12%; in experiment [4], 10%; in experiment [5], 3%; in experiment [6] it was 7%. Moreover, the residual activity in experiment [7] is 1%; in [8] it was 37%; in experiment [9] it was 89%; in experiment [10] it was 14%; in experiment [11], 6%; in [12] it was 120%. In addition, the residual activity in experiment [13] worked out at 87%; in experiment [14] it was 89%; in [15] it was 66%; in experiment [16], 91%; in experiment [17] it was 93%; in [18] it was 60%. The residual activity in experiment [19] was found to be 19%; in experiment [20] it was 85%.

On to `COc1ccc(OC)c2c(=S)c3ccccc3[nH]c12`, for which the residual activity is 60% in [1]; 84% in experiment [2]; 62% in [3]; 83% in [4]; 90% in experiment [5]; 90% in [6]. The residual activity in experiment [7] was 80%; in experiment [8], 97%; in experiment [9], 80%; in experiment [10], 84%; in [11] it was 83%; in [12] it was 100%. Moreover, the residual activity in experiment [13] is 85%; in experiment [14], 118%; in experiment [15] it was 94%; in [16], 105%; in experiment [17] it was 67%; in experiment [18], 98%. Further, the residual activity in experiment [19] turned out to be 53%; in experiment [20], 99%.

As to `Cc1nc(-c2ccccc2)c(-c2ccncc2)o1`, the residual activity in [1] was determined as 0%; in [2] it was 90%; in experiment [3], 86%; in experiment [4], 90%; in experiment [5], 69%; in experiment [6], 91%. The residual activity in experiment [7] worked out at 77%; in [8], 107%; in [9], 97%; in [10] it was 105%; in experiment [11], 103%; in experiment [12] it was 92%. Also, the residual activity in experiment [13] was determined as 85%; in experiment [14], 111%; in experiment [15], 78%; in experiment [16], 107%; in experiment [17], 102%; in experiment [18], 94%. In addition, the residual activity amounted to 77% in experiment [19] and 97% in experiment [20].

For the compound `CCOc1cc2ncnc(Nc3cccc(Br)c3)c2cc1OCC`, the residual activity in experiment [1] worked out at 4%; in [2] it was 73%; in [3], 27%; in experiment [4] it was 26%; in experiment [5] it was 4%; in [6], 78%. The residual activity in [7] amounted to 39%; in [8], 84%; in experiment [9], 90%; in experiment [10], 94%; in experiment [11], 91%; in experiment [12], 109%. Also, the residual activity in experiment [13] stood at 115%; in experiment [14] it was 89%; in experiment [15], 52%; in experiment [16] it was 103%; in [17], 99%; in experiment [18], 100%. The residual activity in [19] stood at 91%; in experiment [20], 93%.

For `O=C1NC(=O)/C(=C\c2ccc3nccnc3c2)S1`, the residual activity turned out to be 70% in [1]; 126% in [2]; 112% in experiment [3]; 83% in experiment [4]; 79% in [5]; 75% in experiment [6]. Moreover, the residual activity stood at 26% in [7]; 82% in experiment [8]; 79% in experiment [9]; 87% in [10]; 55% in [11]; 90% in experiment [12]. Besides, the residual activity amounted to 51% in [13]; 85% in experiment [14]; 54% in experiment [15]; 83% in [16]; 28% in [17]; 49% in experiment [18]. The results for the residual activity in experiment [19] and in experiment [20] were 7% and 53%, respectively.

These data come from ChEMBL document CHEMBL2218924, “A broad activity screen in support of a chemogenomic map for kinase signalling research and drug discovery” (Biochem J, 2013).
